Counter-ions that a name gives are not always drawn.
What was measured:
Conditions in all cases: treatment time: 24 h
A549-ACTB-RAB5A [1] = experiment: lowest phenotypically active concentration; higher = less potent
Summary of the method: (§1)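 Phenotypic activity depended on meeting both a deviation and a reproducibility criterion. The fifteen gene-edited A549, HepG2 and WPMY1 reporter lines were treated at 0.3, 1, 3 or 9 µM for 24 h, four wells each, then imaged live with features normalised to solvent control wells. Deviation required ≥3 of 4 wells past the 95th percentile of control Euclidean distances, and reproducibility a median replicate Pearson correlation above the 95th percentile of non-replicates.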

A549-GM130-SQSTM1 [2] = experiment: as above
Summary of the method: as §1

A549-ACTB-RAB5A [3] = experiment: phenotypically active (imaging signature differs from DMSO and reproducible) at any of 0.3-9 uM (binary (1 = active, 0 = inactive)); higher = active
Summary of the method: as §1

A549-CANX-COX4 = experiment: as above
Summary of the method: as §1

A549-GM130-SQSTM1 [4] = experiment: as above
Summary of the method: as §1

A549-TP53BP1-CLTA = experiment: as above
Summary of the method: as §1

A549-TUBA1B-RELA = experiment: as above
Summary of the method: as §1

HepG2-ACTB-RAB5A [5] = experiment: as above
Summary of the method: as §1

HepG2-CANX-COX4 = experiment: as above
Summary of the method: as §1

HepG2-GM130-SQSTM1 = experiment: as above
Summary of the method: as §1

HepG2-TP53BP1-CLTA = experiment: as above
Summary of the method: as §1

HepG2-TUBA1B-RELA = experiment: as above
Summary of the method: as §1

WPMY1-ACTB-RAB5A = experiment: as above
Summary of the method: as §1

WPMY1-CANX-COX4 [6] = experiment: as above
Summary of the method: as §1

WPMY1-GM130-SQSTM1 [7] = experiment: as above
Summary of the method: as §1

WPMY1-TP53BP1-CLTA = experiment: as above
Summary of the method: as §1

WPMY1-TUBA1B-RELA = experiment: as above
Summary of the method: as §1

WPMY1-CANX-COX4 [8] = experiment: lowest phenotypically active concentration; higher = less potent
Summary of the method: as §1

WPMY1-GM130-SQSTM1 [9] = experiment: as above
Summary of the method: as §1

HepG2-ACTB-RAB5A [10] = experiment: as above
Summary of the method: as §1

Row | SMILES | lowest phenotypically active concentration (A549-ACTB-RAB5A [1]) [µM] | lowest phenotypically active concentration (A549-GM130-SQSTM1 [2]) [µM] | phenotypically active (A549-ACTB-RAB5A [3]) | phenotypically active (A549-CANX-COX4) | phenotypically active (A549-GM130-SQSTM1 [4]) | phenotypically active (A549-TP53BP1-CLTA) | phenotypically active (A549-TUBA1B-RELA) | phenotypically active (HepG2-ACTB-RAB5A [5]) | phenotypically active (HepG2-CANX-COX4) | phenotypically active (HepG2-GM130-SQSTM1) | phenotypically active (HepG2-TP53BP1-CLTA) | phenotypically active (HepG2-TUBA1B-RELA) | phenotypically active (WPMY1-ACTB-RAB5A) | phenotypically active (WPMY1-CANX-COX4 [6]) | phenotypically active (WPMY1-GM130-SQSTM1 [7]) | phenotypically active (WPMY1-TP53BP1-CLTA) | phenotypically active (WPMY1-TUBA1B-RELA) | lowest phenotypically active concentration (WPMY1-CANX-COX4 [8]) [µM] | lowest phenotypically active concentration (WPMY1-GM130-SQSTM1 [9]) [µM] | lowest phenotypically active concentration (HepG2-ACTB-RAB5A [10]) [µM]
1 | CC(C)c1nc(CN(C)C(=O)N[C@H](C(=O)N[C@@H](Cc2ccccc2)C[C@H](O)[C@H](Cc2ccccc2)NC(=O)OCc2cncs2)C(C)C)cs1 [ritonavir] | 9 | 9 | 1 (active) | 0 (inactive) | 1 (active) | 0 (inactive) | 0 (inactive) | 0 (inactive) | 0 (inactive) | 1 (active) | 0 (inactive) | 0 (inactive) | 0 (inactive) | 0 (inactive) | 0 (inactive) | 0 (inactive) | 0 (inactive) | – | – | –
2 | Nc1cc(N)c(N)cc1N [FAK Inhibitor 14] | 3 | 9 | 1 (active) | 0 (inactive) | 1 (active) | 0 (inactive) | 1 (active) | 0 (inactive) | 0 (inactive) | 0 (inactive) | 1 (active) | 1 (active) | 1 (active) | 1 (active) | 1 (active) | 1 (active) | 1 (active) | 9 | 3 | –
3 | Cc1ccc(O)c([C@H](CCN(C(C)C)C(C)C)c2ccccc2)c1 [Tolterodine L-tartrate] | 9 | 9 | 1 (active) | 0 (inactive) | 1 (active) | 0 (inactive) | 0 (inactive) | 0 (inactive) | 0 (inactive) | 0 (inactive) | 0 (inactive) | 0 (inactive) | 0 (inactive) | 0 (inactive) | 1 (active) | 0 (inactive) | 0 (inactive) | – | 9 | –
4 | NC(=O)[C@@H](CCC(F)(F)F)N(Cc1ccc(-c2ncon2)cc1F)S(=O)(=O)c1ccc(Cl)cc1 [avagacestat] | 9 | – | 1 (active) | 0 (inactive) | 0 (inactive) | 0 (inactive) | 0 (inactive) | 1 (active) | 0 (inactive) | 0 (inactive) | 0 (inactive) | 0 (inactive) | 0 (inactive) | 0 (inactive) | 0 (inactive) | 0 (inactive) | 0 (inactive) | – | – | 9
5 | CCc1nc(-c2cccc(C)c2)c(-c2ccnc(NC(=O)c3ccccc3)c2)s1 | 9 | 9 | 1 (active) | 0 (inactive) | 1 (active) | 0 (inactive) | 0 (inactive) | 1 (active) | 1 (active) | 1 (active) | 1 (active) | 1 (active) | 1 (active) | 0 (inactive) | 0 (inactive) | 0 (inactive) | 1 (active) | – | – | 9
6 | COc1cc2c(cc1OC)-c1c/c(=N/c3c(C)cc(C)cc3C)n(C)c(=O)n1CC2 [Trequinsin hydrochloride] | 9 | 9 | 1 (active) | 0 (inactive) | 1 (active) | 0 (inactive) | 0 (inactive) | 1 (active) | 1 (active) | 0 (inactive) | 0 (inactive) | 0 (inactive) | 1 (active) | 1 (active) | 1 (active) | 1 (active) | 1 (active) | 9 | 9 | 9
7 | Cc1ccc(S(=O)(=O)c2ccc([N+](=O)[O-])o2)cc1 | 3 | 3 | 1 (active) | 0 (inactive) | 1 (active) | 0 (inactive) | 0 (inactive) | 1 (active) | 0 (inactive) | 1 (active) | 0 (inactive) | 1 (active) | 1 (active) | 1 (active) | 1 (active) | 1 (active) | 1 (active) | 9 | 3 | 9
8 | Cc1ccc(NC(=O)c2cccc(C(C)(C)C#N)c2)cc1Nc1ccc2ncn(C)c(=O)c2c1 | 1 | – | 1 (active) | 0 (inactive) | 0 (inactive) | 1 (active) | 1 (active) | 1 (active) | 1 (active) | 1 (active) | 1 (active) | 1 (active) | 1 (active) | 1 (active) | 1 (active) | 1 (active) | 0 (inactive) | 9 | 3 | ≤ 0.3
9 | Fc1ccccc1Nc1nc2nonc2nc1Nc1ccccc1F | 9 | 3 | 1 (active) | 0 (inactive) | 1 (active) | 0 (inactive) | 1 (active) | 0 (inactive) | 0 (inactive) | 0 (inactive) | 1 (active) | 1 (active) | 1 (active) | 1 (active) | 0 (inactive) | 0 (inactive) | 0 (inactive) | 9 | – | –
10 | O=C(CCCCCCC(=O)NO)NO | 9 | – | 1 (active) | 0 (inactive) | 0 (inactive) | 0 (inactive) | 0 (inactive) | 1 (active) | 0 (inactive) | 0 (inactive) | 0 (inactive) | 0 (inactive) | 0 (inactive) | 0 (inactive) | 0 (inactive) | 0 (inactive) | 0 (inactive) | – | – | 9
11 | O=C(CCCCCCC(=O)Nc1ccc([C@H]2O[C@@H](CSc3nc(-c4ccccc4)c(-c4ccccc4)o3)C[C@@H](c3ccc(CO)cc3)O2)cc1)NO [Tubacin] | 9 | 9 | 1 (active) | 0 (inactive) | 1 (active) | 0 (inactive) | 0 (inactive) | 0 (inactive) | 0 (inactive) | 0 (inactive) | 0 (inactive) | 0 (inactive) | 1 (active) | 1 (active) | 1 (active) | 1 (active) | 1 (active) | 9 | 3 | –
12 | Nc1ccc(N=Nc2ccccc2)c(N)n1 [phenazopyridine] | ≤ 0.3 | 1 | 1 (active) | 0 (inactive) | 1 (active) | 0 (inactive) | 0 (inactive) | 0 (inactive) | 0 (inactive) | 0 (inactive) | 0 (inactive) | 0 (inactive) | 0 (inactive) | 0 (inactive) | 1 (active) | 0 (inactive) | 0 (inactive) | – | 3 | –
13 | O=C(Nc1ccc(CN2CCOCC2)cc1)c1ccc(-c2cccc(Cl)c2)o1 | 9 | – | 1 (active) | 0 (inactive) | 0 (inactive) | 0 (inactive) | 1 (active) | 0 (inactive) | 0 (inactive) | 0 (inactive) | 0 (inactive) | 1 (active) | 0 (inactive) | 0 (inactive) | 0 (inactive) | 0 (inactive) | 0 (inactive) | – | – | –
14 | O=c1cc(-c2ccccc2)oc2cc(O)cc(O)c12 [Chrysin] | 9 | 9 | 1 (active) | 0 (inactive) | 1 (active) | 0 (inactive) | 0 (inactive) | 0 (inactive) | 0 (inactive) | 0 (inactive) | 0 (inactive) | 0 (inactive) | 0 (inactive) | 1 (active) | 0 (inactive) | 1 (active) | 0 (inactive) | 9 | – | –
15 | CN1c2ccc([N+](=O)[O-])cc2N=C(c2ccc(C(=O)O)cc2)c2cc3c(cc21)C(C)(C)CCC3(C)C | 9 | 9 | 1 (active) | 0 (inactive) | 1 (active) | 0 (inactive) | 1 (active) | 0 (inactive) | 0 (inactive) | 0 (inactive) | 0 (inactive) | 1 (active) | 0 (inactive) | 0 (inactive) | 0 (inactive) | 0 (inactive) | 0 (inactive) | – | – | –
16 | CC(C)(C)n1nc(-c2ccc(Cl)cc2)c2c(N)ncnc21 | 1 | – | 1 (active) | 0 (inactive) | 0 (inactive) | 0 (inactive) | 1 (active) | 1 (active) | 0 (inactive) | 0 (inactive) | 1 (active) | 0 (inactive) | 0 (inactive) | 0 (inactive) | 0 (inactive) | 0 (inactive) | 0 (inactive) | – | – | 3
17 | Nc1ncnc2c1c(-c1ccc(Oc3ccccc3)cc1)nn2C1CCCC1 | 9 | 9 | 1 (active) | 0 (inactive) | 1 (active) | 0 (inactive) | 1 (active) | 0 (inactive) | 0 (inactive) | 0 (inactive) | 0 (inactive) | 0 (inactive) | 0 (inactive) | 0 (inactive) | 0 (inactive) | 1 (active) | 0 (inactive) | – | – | –
18 | O=S(=O)(c1cccc2cnccc12)N1CCNCC1 | 3 | – | 1 (active) | 0 (inactive) | 0 (inactive) | 1 (active) | 1 (active) | 1 (active) | 1 (active) | 1 (active) | 1 (active) | 1 (active) | 1 (active) | 1 (active) | 1 (active) | 1 (active) | 1 (active) | 9 | 9 | 9
19 | CCN1/C(=C/C(C)=O)Sc2ccc(O)cc21 | 9 | – | 1 (active) | 0 (inactive) | 0 (inactive) | 1 (active) | 0 (inactive) | 1 (active) | 0 (inactive) | 0 (inactive) | 0 (inactive) | 0 (inactive) | 1 (active) | 0 (inactive) | 0 (inactive) | 1 (active) | 0 (inactive) | – | – | 9
20 | Cc1cccc(CN2CCN(C(c3ccccc3)c3ccc(Cl)cc3)CC2)c1 (centres undefined) [Meclizine dihydrochloride] | 9 | – | 1 (active) | 0 (inactive) | 0 (inactive) | 0 (inactive) | 0 (inactive) | 0 (inactive) | 0 (inactive) | 0 (inactive) | 0 (inactive) | 1 (active) | 0 (inactive) | 0 (inactive) | 0 (inactive) | 0 (inactive) | 0 (inactive) | – | – | –
21 | CC(C)(C(=O)c1cccnc1)c1cccnc1 [metyrapone] | – | 9 | 0 (inactive) | 0 (inactive) | 1 (active) | 0 (inactive) | 0 (inactive) | 0 (inactive) | 0 (inactive) | 0 (inactive) | 0 (inactive) | 0 (inactive) | 0 (inactive) | 0 (inactive) | 0 (inactive) | 0 (inactive) | 0 (inactive) | – | – | –
22 | CC(=O)N1CCN(c2ccc(OC[C@H]3CO[C@](Cn4ccnc4)(c4ccc(Cl)cc4Cl)O3)cc2)CC1 [Ketoconazole] | 9 | – | 1 (active) | 0 (inactive) | 0 (inactive) | 0 (inactive) | 0 (inactive) | 0 (inactive) | 0 (inactive) | 0 (inactive) | 0 (inactive) | 0 (inactive) | 0 (inactive) | 0 (inactive) | 1 (active) | 0 (inactive) | 0 (inactive) | – | 9 | –
23 | Cc1cccc(-c2nn(C(=S)Nc3ccccc3)cc2-c2ccnc3ccccc23)n1 | – | 9 | 0 (inactive) | 1 (active) | 1 (active) | 0 (inactive) | 1 (active) | 1 (active) | 1 (active) | 1 (active) | 1 (active) | 1 (active) | 1 (active) | 1 (active) | 1 (active) | 1 (active) | 1 (active) | 9 | 9 | 9
